Test results reported in PubChem BioAssay (NCI).
The panel holds about 79,000 compounds, 15% with a hit somewhere; the sample as a whole holds those more often. Activity calls are given as the source filed them. Rule as the data show it: active = growth inhibition above about 70%; inactive = the rest.

Columns and labels:
[1] = NCI Yeast Anticancer Drug Screen. Data for the rad50 strain (AID 155);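 also: 0% = growth of vehicle-only cultures of the same strain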; settings: S. cerevisiae rad50 strain growth inhibition, stronger effect = higher value
How it was run: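 Compounds were tested on a yeast strain with an engineered DNA damage repair alteration; the reported value is growth inhibition normalised to vehicle treatment.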

[2] = NCI Yeast Anticancer Drug Screen. Data for the mec2-1 strain (AID 157); settings: S. cerevisiae mec2-1 strain, stronger effect = higher value
How it was run: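 Readout is yeast growth inhibition, normalised to vehicle-treated controls, in the mec2-1 strain exposed to compound.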

[3] = NCI Yeast Anticancer Drug Screen. Data for the sgs1 mgt1 strain (AID 161);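 also: 0% = growth of cultures given vehicle only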; settings: S. cerevisiae sgs1 mgt1 strain, stronger effect = higher value
How it was run: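 Compounds are added to genetically altered yeast, and growth is compared with cultures given vehicle alone to give percent inhibition.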

[4] = NCI Yeast Anticancer Drug Screen. Data for the cln2 rad14 strain (AID 165);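 also: 0% = growth equal to vehicle treated cultures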; settings: S. cerevisiae cln2 rad14 strain, stronger effect = higher value
How it was run: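 Relative to vehicle controls, growth inhibition of compound-treated cln2 rad14 yeast was recorded.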

[5] = NCI Yeast Anticancer Drug Screen. Data for the bub3 strain (AID 167); settings: S. cerevisiae bub3 mutant strain, stronger effect = higher value
How it was run: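 Growth of a checkpoint-deficient yeast mutant is measured after compound exposure. Values represent inhibition relative to vehicle.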

[6] = NCI Yeast Anticancer Drug Screen. Data for the mlh1 rad18 strain (AID 175); settings: S. cerevisiae mlh1 rad18 strain growth inhibition, stronger effect = higher value
How it was run: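 Test agents were incubated with a yeast strain of defined genotype (DNA damage repair defect). Inhibition of growth was derived by comparison with vehicle-exposed cultures.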

[7] = at 5.0 µM (retest, dose inferred, filed as 0.5)
[8] = at 50.0 µM (retest, dose inferred, filed as 5.0)

Measured: growth inhibition

COc1ccc(C2=C(Cl)C(=O)N(c3ccc(Cl)cc3)C(=O)C2(Cl)Cl)cc1
active: [1]; [8] 95% | [1]; at 50.0 µM 93.2% | [2]; [8] 97% | [2]; at 50.0 µM 98.2% | [3]; [8] 96% | [3]; at 50.0 µM 97.1% | [4]; [8] 91% | [5]; [8] 95% | [5]; at 50.0 µM 93.2% | [6]; [8] 94% | [6]; at 50.0 µM 96%
inactive: [1]; [7] 12% | [2]; [7] 3% | [3]; [7] 13% | [4]; [7] -10% | [4]; at 50.0 µM 63% | [5]; [7] -3% | [6]; [7] 9%

CNC(=O)OCC1=CC(=O)C(OC)=C(OC)C1=O
inactive: [1]; [7] -15% | [1]; [8] -8% | [1]; at 50.0 µM 4.5% | [2]; [7] -12% | [2]; [8] -14% | [2]; at 50.0 µM 11.9% | [3]; [7] -10% | [3]; [8] -2% | [3]; at 50.0 µM 28.4% | [4]; [7] -6% | [4]; [8] -5% | [4]; at 50.0 µM 9.55% | [5]; [7] -9% | [5]; [8] -6% | [5]; at 50.0 µM -20.6% | [6]; [7] -8% | [6]; [8] -5% | [6]; at 50.0 µM 8.95%

N=C(N)c1cccc(-c2ccc(-c3ccccc3)o2)c1
inactive: [1]; [7] -3% | [1]; [8] 62% | [2]; [7] 4% | [3]; [7] 0% | [3]; at 50.0 µM 57.2% | [4]; [7] 2% | [4]; [8] 67% | [5]; [7] 3% | [6]; [7] -11%
active: [1]; at 50.0 µM 92.2% | [2]; [8] 72% | [2]; at 50.0 µM 89.8% | [3]; [8] 94% | [4]; at 50.0 µM 93.8% | [5]; [8] 71% | [5]; at 50.0 µM 79% | [6]; [8] 85% | [6]; at 50.0 µM 97%

COC(=O)/C=C/c1cccc[n+]1[O-]
inactive: [1]; [7] 3% | [1]; [8] -6% | [1]; at 50.0 µM 44.6% | [2]; [7] 3% | [2]; [8] -4% | [2]; at 50.0 µM -2.85% | [3]; [7] 4% | [3]; [8] -6% | [3]; at 50.0 µM 0.55% | [4]; [7] 4% | [4]; [8] -15% | [4]; at 50.0 µM 54.8% | [5]; [7] 4% | [5]; [8] 0% | [5]; at 50.0 µM -4.4% | [6]; [7] -1% | [6]; [8] -11% | [6]; at 50.0 µM 17.8%

CN(C(=O)c1ccc(Cl)cc1)C(=S)N1CCN(c2ccccc2)CC1
inactive: [1]; [7] -11% | [2]; [7] -5% | [3]; [7] -16% | [4]; [7] 3% | [4]; [8] 41% | [4]; at 50.0 µM 61.2% | [5]; [7] 1% | [5]; at 50.0 µM 63.5% | [6]; [7] -10%
active: [1]; [8] 72% | [1]; at 50.0 µM 80.3% | [2]; [8] 80% | [2]; at 50.0 µM 74.1% | [3]; [8] 82% | [3]; at 50.0 µM 79% | [5]; [8] 88% | [6]; [8] 89% | [6]; at 50.0 µM 72.5%

Cc1[nH]c2ccccc2c1-c1ccccc1
inactive: [1]; [7] -126% | [2]; [7] -48% | [3]; [7] -65% | [4]; [7] -53% | [5]; [7] -62% | [6]; [7] -122%
active: [1]; [8] 98% | [1]; at 50.0 µM 99.5% | [2]; [8] 99% | [2]; at 50.0 µM 99.6% | [3]; [8] 98% | [3]; at 50.0 µM 99.5% | [4]; [8] 99% | [4]; at 50.0 µM 99% | [5]; [8] 98% | [5]; at 50.0 µM 99.4% | [6]; [8] 98% | [6]; at 50.0 µM 99.5%

Nc1nc(N)c(C(=O)SCc2ccccc2)nc1Cl
inactive: [1]; [7] 6% | [1]; at 50.0 µM 66% | [2]; [7] 2% | [2]; [8] 57% | [2]; at 50.0 µM 58.9% | [3]; [7] 3% | [3]; [8] 52% | [4]; [7] 2% | [4]; at 50.0 µM 4.95% | [5]; [7] -2% | [5]; [8] 62% | [5]; at 50.0 µM 7.45% | [6]; [7] 5% | [6]; at 50.0 µM 69.3%
active: [1]; [8] 70% | [3]; at 50.0 µM 97.4% | [4]; [8] 70% | [6]; [8] 94%

CC1COC(=O)O1 (configuration not stated)
inactive: [1]; [7] -31% | [1]; [8] -1% | [1]; at 50.0 µM -4.85% | [2]; [7] -3% | [2]; [8] -2% | [2]; at 50.0 µM -2.35% | [3]; [7] 6% | [3]; [8] 6% | [3]; at 50.0 µM 6% | [4]; [7] 6% | [4]; [8] 2% | [4]; at 50.0 µM 15.2% | [5]; [7] 3% | [5]; [8] 4% | [5]; at 50.0 µM -2% | [6]; [7] 7% | [6]; [8] 18% | [6]; at 50.0 µM 15.8%

CCCCCCCCCc1ccc(O)c(Cl)c1
active: [1]; [8] 94% | [1]; at 50.0 µM 99.7% | [2]; [8] 90% | [2]; at 50.0 µM 99.8% | [3]; [8] 99% | [3]; at 50.0 µM 99.2% | [4]; [8] 97% | [4]; at 50.0 µM 99.5% | [5]; [8] 86% | [5]; at 50.0 µM 99.4% | [6]; [8] 99% | [6]; at 50.0 µM 99.5%
inactive: [1]; [7] -28% | [2]; [7] -3% | [3]; [7] -2% | [4]; [7] -12% | [5]; [7] -1% | [6]; [7] -9%
